According to PubChem BioAssay (Tox21):
Where “and” joins values, the source holds several entries; their conditions need not be identical. Identical values can stand only once. Records with an inconclusive call do not appear. Calls of active or inactive are those of the source. Unless noted, calls follow the shape of the dose curve; as a rule, active = well fitted curve in the direction sought with a large enough effect in the repeat runs; inconclusive = weak or mixed curves; inactive = no such curve, though single readings can be large; an effect the other way counts as inactive or inconclusive.

Key:
[1] = biological target: Progesterone receptor (Homo sapiens) (UniProt P06401); assay: qHTS assay to identify small molecule agonists of the progesterone receptor (PR) signaling pathway (AID 1346784; calls by dose curve; also: nearly all actives have a fitted effect of over 30% in size)
Summary of the method: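 Reporter assay, GripTite PR-UAS-bla HEK 293T cells: 16 hr exposure to DMSO-dissolved compounds at 37C, 5% CO2, in steroid-depleted (2% charcoal-stripped FBS) medium; beta-lactamase measured by FRET fluorescence.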

[2] = qHTS assay to identify small molecule agonists of the progesterone receptor (PR) signaling pathway - cell viability counter screen (AID 1346799; calls by dose curve; also: nearly all actives have a fitted effect of over 45% in size; also: potency is read from the fitted curve at half-maximal effect)
Summary of the method: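 Multiplexed viability read: CellTiter-Glo luminescence, 30 min RT, following LiveBLAzer FRET measurement on PR-UAS-bla HEK293T cells exposed to compounds 16 hr.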

[3] = qHTS assay to identify small molecule antagonists of the TGF-beta/Smad signaling pathway - cell viability counter screen (AID 1346824); also: nearly all actives have a fitted effect of over 50% in size
Summary of the method: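 Cytotoxicity counter-screen run in the same wells as the beta-lactamase Smad reporter read: CellTiter-Glo luminescence after 30 min at room temperature. HEK 293T SBE-bla cells had 5 hr compound exposure at 37 C with TGF-beta1 (0.25 ng/mL stock).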

[4] = qHTS assay to identify small molecule agonists of the TGF-beta/Smad signaling pathway - cell viability counter screen (AID 1346829); also: top concentration of the series differs between compounds; nearly all actives have a fitted effect of over 45% in size
Summary of the method: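 In parallel with the Smad reporter read, viability of HEK 293T cells stably carrying SBE-bla is quantified by ATP luminescence following 5 hr compound treatment.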

[5] = qHTS assay to identify small molecule agonists of the TGF-beta/Smad signaling pathway (AID 1346859; active = well fitted activation curve with a large enough effect in the signal ratio in the repeat runs, not every such curve was filed as active; the % refers to the signal ratio; also: series mostly up to about 77 µM)
Summary of the method: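 Screening used HEK 293T SBE-bla cells at 4,000/well. Test agents: 5 hr, 37 C. Detection: FRET substrate, 2 hr RT, then excitation 405 nm with emissions at 460 and 530 nm.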

[6] = biological target: Thyrotropin-releasing hormone receptor (Homo sapiens) (UniProt P34981); assay: qHTS assay to identify small molecule antagonists of the thyrotropin-releasing hormone receptor (TRHR) signaling pathway (AID 1346877; active = well fitted inhibition curve with a large enough effect in the repeat runs, not every such curve was filed as active; also: series mostly up to about 51 µM)
Summary of the method: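 Antagonism is measured as suppression of the calcium response to 1 nM TRH in TRHR-HEK293 cells that have been dye-loaded for 2 h at 37 °C after overnight plating. Each compound is tested at 15 concentrations in triplicate.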

[7] = biological target: Thyrotropin-releasing hormone receptor (Homo sapiens) (UniProt P34981); assay: qHTS assay to identify small molecule agonists of the thyrotropin-releasing hormone receptor (TRHR) signaling pathway (AID 1346891; calls by dose curve; also: series mostly up to about 58 µM)
Summary of the method: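 Readout was intracellular calcium fluorescence in TRHR-Hek293 cells. Cells were incubated 18 h, dye-loaded 2 h at 37 °C, and treated with compound in agonist mode.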

[8] = Human pregnane X receptor (PXR) small molecule agonists, qHTS cell viability counter screen (AID 1346977); also: nearly all actives have a fitted effect of over 50% in size; also: potency is read from the fitted curve at half-maximal effect
Summary of the method: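 In each well, the PXR reporter HepG2 line was checked for viability: CellTiter-Fluor reagent added 23hr post-dosing, fluorescence read after 1hr incubation at 37C.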

[9] = Caspase-3/7 induction in HepG2 cells by small molecules, qHTS assay (AID 1346978); also: nearly all actives have a fitted effect of over 15% in size; also: potency is read from the fitted curve at half-maximal effect
Summary of the method: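 Caspase-3/7 induction was measured by Caspase-Glo 3/7 luminescence (30 min, room temperature) after a 17 hr compound exposure of wild-type HepG2 cells seeded at 2,000 per well and pre-incubated 5 hr.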

[10] = Caspase-3/7 induction in HepG2 cells by small molecules, qHTS cell viability counter screen (AID 1346981); also: nearly all actives have a fitted effect of over 30% in size; also: potency is read from the fitted curve at half-maximal effect
Summary of the method: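 Cell viability is measured as a cytotoxicity counter screen alongside the Caspase-Glo 3/7 readout in identical wells. Wild-type HepG2 cells are treated with test compounds for 16 hr at 37 C before CellTiter-Fluor addition and a 1-hr incubation.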

[11] = biological target: Nuclear receptor subfamily 1 group I member 2 (Homo sapiens) (UniProt O75469); assay: Human pregnane X receptor (PXR) small molecule agonists, qHTS assay (AID 1346982); also: nearly all actives have a fitted effect of over 35% in size; also: potency is read from the fitted curve at half-maximal effect
Summary of the method: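 Cells: HepG2 stably carrying PXR-Luc. Medium held 5% charcoal-stripped FBS. Compounds in DMSO added after 5 hr plating, incubated 24 hr, then luminescence quantified with ONE-Glo.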

[12] = biological target: Cytochrome P450 2D6 (Homo sapiens) (UniProt P10635); assay: Cytochrome P450 Family 2 Subfamily D Member 6 (CYP2D6) small molecule antagonists: luciferase reporter qHTS assay (AID 1671196); also: nearly all actives have a fitted effect of over 50% in size; also: potency is read from the fitted curve at half-maximal effect
Summary of the method: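 Enzyme and proluciferin substrate were first combined with test chemical for 10 min at room temperature. Adding NADPH regeneration solution started a 1 h reaction, stopped with luciferin detection reagent and read by luminescence 20 min later.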

[13] = biological target: Cytochrome P450 2C19 (Homo sapiens) (UniProt P33261); assay: Cytochrome P450 Family 2 Subfamily C Member 19 (CYP2C19) small molecule antagonists: luciferase reporter qHTS assay (AID 1671197); also: nearly all actives have a fitted effect of over 65% in size; also: potency is read from the fitted curve at half-maximal effect
Summary of the method: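 Compounds were tested on CYP2C19 activity via proluciferin conversion to luciferin. The 37C, 1 h reaction followed NADPH addition; detection reagent stopped it.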

[14] = biological target: Cytochrome P450 2C9 (Homo sapiens) (UniProt P11712); assay: Cytochrome P450 Family 2 Subfamily C Member 9 (CYP2C9) small molecule antagonists: luciferase reporter qHTS assay (AID 1671198); also: nearly all actives have a fitted effect of over 50% in size; also: potency is read from the fitted curve at half-maximal effect
Summary of the method: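 Enzyme-substrate mix preincubated with compound 10 min at room temperature; reaction started with NADPH regeneration solution, 1 h 37C. Luminescent luciferin product read after 20 min detection reagent.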

[15] = qHTS assay to identify small molecule antagonists of the progesterone receptor (PR) signaling pathway - cell viability counter screen (AID 1346798); also: nearly all actives have a fitted effect of over 50% in size; also: potency is read from the fitted curve at half-maximal effect
Summary of the method: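 In the same plates used for the beta-lactamase readout, cell viability of compound- and R5020-treated PR-UAS-bla HEK293T cells (16 hr, 37C) was assessed by CellTiter-Glo luminescence.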

[16] = Caspase-3/7 induction in CHO-K1 cells by small molecules, qHTS assay (AID 1346980); also: nearly all actives have a fitted effect of over 15% in size
Summary of the method: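 Luminescent Caspase-Glo 3/7 read (30min, room temperature) quantified apoptosis induction. Cells were wild-type CHO-K1, treated with compound for 17hr at 37 C and 5% CO2.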

[17] = biological target: Progesterone receptor (Homo sapiens) (UniProt P06401); assay: qHTS assay to identify small molecule antagonists of the progesterone receptor (PR) signaling pathway (AID 1346795; active = well fitted inhibition curve with a large enough effect in the signal ratio in the repeat runs, not every such curve was filed as active; the % refers to the signal ratio; also: potency is read from the fitted curve at half-maximal effect)
Summary of the method: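 Stimulus R5020 at 1 nM final; cells HEK293T PR-UAS-bla; medium with 2% charcoal-stripped FBS; compound exposure 16 hr at 37C, 5% CO2; detection by FRET beta-lactamase substrate, 2 hr, room temperature.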

[18] = Caspase-3/7 induction in CHO-K1 cells by small molecules, qHTS cell viability counter screen (AID 1346979); also: nearly all actives have a fitted effect of over 35% in size; also: potency is read from the fitted curve at half-maximal effect
Summary of the method: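 Following a 5hr settling period, CHO-K1 cells at 1,500 per well received DMSO-dissolved compounds. Cell viability was quantified 16hr later by CellTiter-Fluor fluorescence, measured after 1hr with reagent at 37C.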

[19] = biological target: Nuclear receptor subfamily 1 group I member 2 (Rattus norvegicus) (UniProt Q9R1A7); assay: Rat pregnane X receptor (rPXR) activation by small molecules, qHTS assay (AID 1346983); conditions: rPXR luciferase reporter cells, One-Glo luminescence, 24 h; max activation: hits give high values; also: nearly all actives have a fitted effect of over 20% in size
Summary of the method: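 Luminescent readout (One-Glo luciferase, 30 min room temperature) followed 24 hr compound treatment at 37 C of rPXR cells plated 2,000 per well and preincubated 5hr; qHTS format with compounds delivered in DMSO.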

[20] = biological target: Nuclear receptor subfamily 1 group I member 2 (Homo sapiens) (UniProt O75469); assay: CYP3A4 induction through human pregnane X receptor (PXR) by small molecules, qHTS assay (AID 1346984); also: nearly all actives have a fitted effect of over 40% in size
Summary of the method: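 Quantitative HTS in DPX-2 cells, i.e. HepG2 transfected with PXR response element and CYP3A4-promoter luciferase. Compounds in DMSO incubated 24hr at 37C; then P450-Glo CYP3A4 substrate, 3uM final, 3hr; One-Glo luminescence.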
% is scaled to controls: 0 for no effect and ±100 for the full control effect.

Chain of Nuclear receptor subfamily 1 group I member 2 (Homo sapiens) (O75469 whole entry, looked up): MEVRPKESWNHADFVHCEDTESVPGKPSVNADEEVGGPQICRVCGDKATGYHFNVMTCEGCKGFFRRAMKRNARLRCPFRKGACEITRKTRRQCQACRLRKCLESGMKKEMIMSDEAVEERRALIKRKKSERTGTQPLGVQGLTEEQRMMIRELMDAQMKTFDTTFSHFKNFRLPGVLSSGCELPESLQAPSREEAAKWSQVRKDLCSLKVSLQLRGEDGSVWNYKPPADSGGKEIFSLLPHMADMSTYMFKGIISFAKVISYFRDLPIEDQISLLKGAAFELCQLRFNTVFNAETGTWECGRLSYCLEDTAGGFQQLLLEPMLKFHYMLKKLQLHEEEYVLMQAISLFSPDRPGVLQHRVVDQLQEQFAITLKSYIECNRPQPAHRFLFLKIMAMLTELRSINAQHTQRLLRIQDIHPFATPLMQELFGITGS
Chain of Progesterone receptor (Homo sapiens) (P06401 whole entry, looked up): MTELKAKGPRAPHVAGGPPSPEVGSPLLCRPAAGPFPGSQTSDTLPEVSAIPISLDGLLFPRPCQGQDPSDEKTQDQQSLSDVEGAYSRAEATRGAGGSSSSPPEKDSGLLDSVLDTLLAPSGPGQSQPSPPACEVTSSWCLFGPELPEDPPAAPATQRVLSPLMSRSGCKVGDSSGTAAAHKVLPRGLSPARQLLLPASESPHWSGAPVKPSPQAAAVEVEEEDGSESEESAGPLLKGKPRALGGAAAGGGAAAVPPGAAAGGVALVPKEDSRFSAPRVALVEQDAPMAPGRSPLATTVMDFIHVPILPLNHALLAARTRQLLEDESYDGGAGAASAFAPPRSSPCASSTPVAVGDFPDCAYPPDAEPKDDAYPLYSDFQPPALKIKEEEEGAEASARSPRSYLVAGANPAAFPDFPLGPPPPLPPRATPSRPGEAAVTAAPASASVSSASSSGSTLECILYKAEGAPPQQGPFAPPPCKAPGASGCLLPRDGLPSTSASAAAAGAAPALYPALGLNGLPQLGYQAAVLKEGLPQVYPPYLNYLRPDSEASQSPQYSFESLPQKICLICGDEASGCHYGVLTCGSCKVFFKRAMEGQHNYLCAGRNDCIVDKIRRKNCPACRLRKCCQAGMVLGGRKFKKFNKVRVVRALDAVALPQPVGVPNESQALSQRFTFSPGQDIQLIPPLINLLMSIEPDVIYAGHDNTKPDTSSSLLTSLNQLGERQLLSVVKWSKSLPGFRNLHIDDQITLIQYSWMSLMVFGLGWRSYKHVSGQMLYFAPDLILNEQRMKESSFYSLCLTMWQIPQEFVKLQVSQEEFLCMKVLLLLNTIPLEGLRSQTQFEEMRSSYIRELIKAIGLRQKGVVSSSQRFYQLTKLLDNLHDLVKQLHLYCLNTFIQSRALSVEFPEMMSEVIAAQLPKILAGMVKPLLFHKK
Chain of Thyrotropin-releasing hormone receptor (Homo sapiens) (P34981 whole entry, looked up): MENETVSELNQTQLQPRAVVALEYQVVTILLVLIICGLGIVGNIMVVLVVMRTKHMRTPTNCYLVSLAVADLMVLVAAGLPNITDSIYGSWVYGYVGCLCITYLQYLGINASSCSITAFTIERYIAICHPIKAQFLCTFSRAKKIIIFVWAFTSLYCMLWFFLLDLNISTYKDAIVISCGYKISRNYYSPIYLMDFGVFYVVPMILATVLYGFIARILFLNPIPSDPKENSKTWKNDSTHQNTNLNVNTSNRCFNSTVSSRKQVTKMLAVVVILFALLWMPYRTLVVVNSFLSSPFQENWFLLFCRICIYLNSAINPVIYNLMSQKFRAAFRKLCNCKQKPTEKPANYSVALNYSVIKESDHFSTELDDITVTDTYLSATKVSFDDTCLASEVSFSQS
Chain of Cytochrome P450 2C9 (Homo sapiens) (P11712 whole entry, looked up): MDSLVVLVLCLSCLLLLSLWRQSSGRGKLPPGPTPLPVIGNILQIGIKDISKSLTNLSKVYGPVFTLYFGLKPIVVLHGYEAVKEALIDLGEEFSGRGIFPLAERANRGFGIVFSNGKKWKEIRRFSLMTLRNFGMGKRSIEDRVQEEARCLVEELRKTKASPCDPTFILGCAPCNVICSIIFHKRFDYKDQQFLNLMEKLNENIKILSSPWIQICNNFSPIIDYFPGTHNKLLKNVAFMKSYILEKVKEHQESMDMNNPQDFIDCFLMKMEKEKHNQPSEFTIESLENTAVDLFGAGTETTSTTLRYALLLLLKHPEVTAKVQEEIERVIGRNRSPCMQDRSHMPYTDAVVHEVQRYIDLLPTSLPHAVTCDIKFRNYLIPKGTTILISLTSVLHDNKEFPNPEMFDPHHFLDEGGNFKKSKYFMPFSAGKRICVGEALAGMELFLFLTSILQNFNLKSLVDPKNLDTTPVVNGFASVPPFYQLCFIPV
Chain of Cytochrome P450 2D6 (Homo sapiens) (P10635 whole entry, looked up): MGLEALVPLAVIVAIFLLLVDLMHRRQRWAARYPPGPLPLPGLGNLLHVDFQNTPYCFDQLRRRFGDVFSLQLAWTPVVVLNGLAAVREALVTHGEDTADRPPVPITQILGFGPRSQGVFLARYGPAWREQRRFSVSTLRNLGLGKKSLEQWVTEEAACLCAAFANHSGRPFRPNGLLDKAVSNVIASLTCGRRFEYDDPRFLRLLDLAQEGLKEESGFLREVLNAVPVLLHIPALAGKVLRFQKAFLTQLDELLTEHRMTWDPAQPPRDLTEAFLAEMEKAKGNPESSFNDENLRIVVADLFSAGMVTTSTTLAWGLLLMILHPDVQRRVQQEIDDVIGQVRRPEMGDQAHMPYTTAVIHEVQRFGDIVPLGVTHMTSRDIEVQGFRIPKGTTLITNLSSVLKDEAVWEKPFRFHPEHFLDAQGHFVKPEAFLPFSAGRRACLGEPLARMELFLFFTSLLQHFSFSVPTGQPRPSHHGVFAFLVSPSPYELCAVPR
Chain of Cytochrome P450 2C19 (Homo sapiens) (P33261 whole entry, looked up): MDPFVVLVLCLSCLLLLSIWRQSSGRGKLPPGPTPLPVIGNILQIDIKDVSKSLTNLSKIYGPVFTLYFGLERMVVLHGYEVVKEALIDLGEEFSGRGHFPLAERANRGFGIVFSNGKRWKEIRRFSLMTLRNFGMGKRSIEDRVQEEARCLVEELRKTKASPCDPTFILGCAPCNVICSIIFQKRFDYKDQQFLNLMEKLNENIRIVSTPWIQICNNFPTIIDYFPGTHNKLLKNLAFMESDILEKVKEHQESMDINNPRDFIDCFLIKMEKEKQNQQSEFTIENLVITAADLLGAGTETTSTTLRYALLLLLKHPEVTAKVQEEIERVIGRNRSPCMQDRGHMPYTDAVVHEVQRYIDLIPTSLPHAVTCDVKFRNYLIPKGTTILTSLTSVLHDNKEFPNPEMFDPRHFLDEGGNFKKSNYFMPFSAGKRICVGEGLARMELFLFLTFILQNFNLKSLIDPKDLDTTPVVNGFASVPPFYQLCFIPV
Chain of Nuclear receptor subfamily 1 group I member 2 (Rattus norvegicus) (Q9R1A7 whole entry, looked up): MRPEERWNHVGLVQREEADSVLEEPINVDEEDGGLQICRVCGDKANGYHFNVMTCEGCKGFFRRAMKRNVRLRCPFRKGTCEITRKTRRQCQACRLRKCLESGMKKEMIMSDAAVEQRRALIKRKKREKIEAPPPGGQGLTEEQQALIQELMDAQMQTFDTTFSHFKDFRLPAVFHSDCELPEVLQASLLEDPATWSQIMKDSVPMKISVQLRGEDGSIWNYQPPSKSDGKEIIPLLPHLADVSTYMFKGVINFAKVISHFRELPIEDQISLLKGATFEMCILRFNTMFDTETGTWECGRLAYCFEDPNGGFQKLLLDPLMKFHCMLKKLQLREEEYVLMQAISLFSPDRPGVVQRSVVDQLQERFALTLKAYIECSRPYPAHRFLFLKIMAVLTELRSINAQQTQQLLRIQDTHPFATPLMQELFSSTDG

CCC(=O)OCCc1ccccc1
inactive: outcome [1] | Potency [2] | Potency [3] | Potency [4] | Potency [5] | Potency [6] | Potency [7] | Potency [8] | Potency [9] | Potency [10] | Potency [11] | Potency [12] | Potency [13]
active: Potency [14] 13.6 µM

CCO[Si](CCCSSSSCCC[Si](OCC)(OCC)OCC)(OCC)OCC
active: Potency [12] 35.6 µM | Potency [13] 5.03 µM | Potency [14] 12.6 µM
inactive: outcome [1] | Potency [15] | Potency [3] | Potency [4] | Potency [6] | Potency [7] | Potency [8] | Potency [9] | Potency [16] | Potency [11]

CCc1cccc(CC)c1N(COC)C(=O)CS(=O)(=O)O
inactive: Potency [17] | Potency [15] | Potency [2] | Potency [4] | Potency [5] | Potency [6] | Potency [7] | Potency [8] | Potency [9] | Potency [16] | Potency [11] | Potency [12] | Potency [13]

CCO[Si](C)(C)OCC
inactive: Potency [17] | Potency [15] | Potency [2] | Potency [3] | Potency [4] | Potency [5] | Potency [8] | Potency [9] | Potency [18] | Potency [16] | Potency [10] | Potency [11] | Potency [14]

NC(=O)c1nc(-c2cccc(-c3cc(F)ccc3OCC(F)(F)C(F)(F)F)c2)n[nH]1
active: Potency [17] 34.4 µM | Potency [8] 54.5 µM | Potency [18] 54.5 µM | Potency [10] 61.1 µM | Potency [11] 61.1 µM | Potency [13] 28.3 µM | Potency [14] 28.3 µM
inactive: Potency [3] | Potency [4] | Potency [5] | Potency [6] | Potency [7] | Potency [9]

c1ccc(Nc2cccc3ccccc23)cc1
active: Potency [17] 13.9 µM | Potency [18] 61.9 µM | Potency [11] 61.9 µM and 30.6 µM | Potency [12] 32.1 µM | Potency [14] 36.1 µM and 35.6 µM
inactive: Potency [15] | Potency [2] | Potency [4] | Potency [5] | Potency [6] | Potency [7] | Potency [9] | Potency [16] | Potency [10]

O=CC1CC1
inactive: Potency [17] | Potency [2] | Potency [3] | Potency [4] | Potency [5] | Potency [6] | Potency [7] | Potency [8] | Potency [9] | Potency [18] | Potency [16] | Potency [10] | Potency [11] | Potency [12] | Potency [13] | Potency [14]

COCC(=O)O[C@]1(CCN(C)CCCc2nc3ccccc3[nH]2)CCc2cc(F)ccc2[C@@H]1C(C)C
inactive: Potency [5] | Potency [6] | Potency [7] | max activation [19] -19.6% | Potency [20] | Potency [14]
active: Potency [17] 26.6 µM | Potency [15] 26.6 µM | Potency [2] 21.1 µM | Potency [8] 23.7 µM | Potency [9] 26.6 µM | Potency [18] 29.8 µM | Potency [10] 29.8 µM | Potency [11] 1.68 µM
